Screening results from PubChem.
An excerpt weighted towards active compounds, which were near 3.2% of everything screened.
dFosB act-1: activators of delta FosB homodimer, primary screen, biochemical, fluorescence polarization, TAMRA-CDK5 oligo, single point. AID 493131, 2011. Protein FosB (Mus musculus), P13346. 0.99% of 340,000 active. activation, % at 25 µM. purified delta FosB; percent of positive-control signal above neutral wells;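 active = mean activation above about 17%, with every replicate also reaching it, limit read from the data, passing the limit was not always enough; inconclusive = only one of the two conditions met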
Target sequence (P13346 whole entry, looked up): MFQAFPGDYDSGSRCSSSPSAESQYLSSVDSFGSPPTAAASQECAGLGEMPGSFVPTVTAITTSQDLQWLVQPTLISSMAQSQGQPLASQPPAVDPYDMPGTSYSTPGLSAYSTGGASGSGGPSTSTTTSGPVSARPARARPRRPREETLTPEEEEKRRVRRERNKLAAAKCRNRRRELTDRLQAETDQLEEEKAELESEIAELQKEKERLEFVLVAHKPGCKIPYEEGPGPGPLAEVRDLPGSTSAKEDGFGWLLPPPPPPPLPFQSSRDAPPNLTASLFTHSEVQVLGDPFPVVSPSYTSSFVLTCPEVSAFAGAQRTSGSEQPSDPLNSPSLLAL
CDK5 inh: inhibitors of human CDK5/p35 kinase, primary screen, biochemical, single concentration; AID 488839, 2010; Recombinant CDK5/p35, ADP-Glo luminescence, 60 min; inhibition, % at 10 µM; 0.01% of 330,000 active;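 active = highest replicate inhibition of at least 50% and at least 75% of replicates reaching 50%; inconclusive = only one of the two criteria met; inactive = both criteria failed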;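 note: plate controls were DMSO neutral control for no effect and GW8510 at 10 µM for full effect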
esBAF inh: Bmi1 luciferase reporter increase in mESCs, primary screen, esBAF inhibitor project, mouse ES cells, Bmi1 luciferase knock-in, single point; 24 h; 100% = twice the neutral-well signal; reporter increase, % at 12.5 µM; 2% of 350,000 active; AID 602393, 2012; in the data active = activation above about 40%; inconclusive = no clear call, values can overlap the other calls;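 note: 0% = median of the plate's neutral control wells and 100% = double that signal; a rise in the Bmi1 reporter signal indicates esBAF inhibition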
Dyrk1A ADPGlo: rat Dyrk1A kinase inhibitors, primary screen, biochemical, single point, plate reader | Dual specificity tyrosine-phosphorylation-regulated kinase 1A (Rattus norvegicus), Q63470 | inhibition, % at 12.5 µM | 0.43% of 310,000 active | ADP-Glo luminescence, NFATc1 peptide; in the data active = inhibition above about 50%;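 note: plate controls were vehicle with enzyme for no effect and no enzyme for full effect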
SMARCA2 activ: SMARCA2 (BRM) function activators, primary screen, cell-based, luminescence, high throughput | MG213 cells, MMTV-luciferase reporter, dexamethasone, overnight | activation, % at 9.1 µM | AID 652017, 2013 | 1% of 370,000 active; in the data active = activation above about 7.8%;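 note: 0% = vehicle wells and 100% = reference activator wells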
Rtt109 Vps75: inhibitors of C. albicans Rtt109/Vps75 HAT, primary screen, biochemical, ThioGlo CoA-SH fluorescence, plate reader; inhibition, % at 34.9 µM; Histone acetyltransferase RTT109 (Candida albicans (strain SC5314 / ATCC MYA-2876)), …; 0.16% of 330,000 active; purified Rtt109/Vps75, 4 h; AID 540336, 2011;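 active = inhibition of at least 50% in every replicate; inconclusive = best replicate reaches 50% inhibition but some replicates fall short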
Target sequence (Q5AAJ8 whole entry, looked up): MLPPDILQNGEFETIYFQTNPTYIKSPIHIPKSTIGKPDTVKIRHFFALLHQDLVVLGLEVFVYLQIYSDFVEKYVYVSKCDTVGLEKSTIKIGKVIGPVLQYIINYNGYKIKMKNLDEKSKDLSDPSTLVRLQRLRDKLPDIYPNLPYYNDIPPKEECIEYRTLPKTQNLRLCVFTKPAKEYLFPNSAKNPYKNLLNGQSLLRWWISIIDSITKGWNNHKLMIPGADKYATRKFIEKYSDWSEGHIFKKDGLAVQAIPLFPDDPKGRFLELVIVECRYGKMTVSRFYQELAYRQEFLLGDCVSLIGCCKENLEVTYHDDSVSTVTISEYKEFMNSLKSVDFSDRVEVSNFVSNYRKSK
dFosB act-2: activators of mouse delta FosB DNA binding, confirmation, biochemical, fluorescence polarization, TAMRA-CDK5 oligo, cherry-picked samples; purified delta FosB; normalised: neutral wells 0, positive control 100; activation, % at 24.9 µM; AID 588690, 2011; 2,400 tested, under 10 active; shares compounds with dFosB act-1;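 active = highest replicate activation at or above 34% and every replicate reaching that threshold; inconclusive = meets only one of the two criteria; inactive = meets neither criterion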;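 note: higher polarization means more probe DNA bound by delta FosB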
Numbers without * were called inactive; ? = inconclusive; . = no result shown.

SMILES | dFosB act-1 | CDK5 inh | esBAF inh | Dyrk1A ADPGlo | SMARCA2 activ | Rtt109 Vps75 | dFosB act-2
CCOC(=O)c1cc2c(N)c(C(=O)c3ccc(Br)cc3)sc2[nH]c1=O | 21.9* | -3.2 | 5.0 | 7.5 | 3.2 | -7.9 | -0.1
Cc1cn(-c2cc(C(=O)Nc3ccc(C)c(NC(=O)N4CCNC4=O)c3)cc(C(F)(F)F)c2)cn1 | 55.6* | 0.7 | -5.9 | 1.1 | -2.5 | -0.8 | -2.2
CCC(=O)N1C[C@H](C)[C@@H](OC)CN(C)C(=O)c2ccc(NC(=O)Nc3ccccc3)cc2OC[C@H]1C | . | . | 2.0 | . | . | . | .
CN(C)C(=O)C[C@@H]1CC[C@@H]2[C@H](COC[C@@H](O)CN2C(=O)C2CC2)O1 | . | . | -4.7 | . | . | . | .
CC(OC(=O)c1ccco1)C(=O)Nc1ccc(Cl)cn1 (centres undefined) | -2.3 | 2.1 | -7.8 | 11.2 | -2.7 | 3.6 | .
Cc1noc(C)c1NC(=O)Nc1ccc2c(c1)C(=O)N([C@H](C)CO)C[C@@H](C)[C@H](CN(C)Cc1ccc(C(F)(F)F)cc1)OCCCC[C@@H](C)O2 | . | . | -2.7 | . | . | . | .
Cc1ccc(NC(=O)CSc2nc3nc(C)cc(C)c3c(=O)[nH]2)cc1 | 22.1* | -0.3 | -6.0 | -4.1 | 1.0 | 0.1 | 3.8
Cc1ccc(-c2nnc(SCC(=O)Nc3sc(C)c(C)c3C#N)n2C)cc1 | 100.2* | -0.9 | -6.2 | 16.5 | 0.9 | 0.7 | 1.9
O=C(C[C@H]1CC[C@@H]2[C@H](COC[C@@H](O)CN2C(=O)Nc2cccc(Cl)c2)O1)NCc1ccccc1F | . | . | 4.7 | . | . | . | .
NC(=O)c1ccc(NC(=O)CNC(=O)c2sc3ccccc3c2Cl)cc1 | 37.7* | -0.2 | -5.4 | . | 0.7 | 9.5 | 1.9
COc1ccc(S(=O)(=O)N(C)C[C@@H]2OCCCC[C@@H](C)Oc3ccc(NS(=O)(=O)c4cccs4)cc3C(=O)N([C@@H](C)CO)C[C@@H]2C)cc1 | . | . | 1.5 | . | . | . | .
COc1cc(OC)c(/C=N/NC(=O)c2ccc(NC(C)=O)cc2)cc1Br | 27.5* | 5.1 | . | -5.6 | -2.1 | 0.8 | -2.4
C[C@@H]1CCCCO[C@@H](CN(C)C(=O)c2ccccc2)[C@@H](C)CN([C@@H](C)CO)C(=O)c2cc(NS(C)(=O)=O)ccc2O1 | . | . | -3.7 | . | . | . | .
COc1ccc(NC(=O)N(C)C[C@@H]2Oc3ccc(NS(=O)(=O)c4ccc(Cl)cc4)cc3CC(=O)N([C@H](C)CO)C[C@@H]2C)cc1 | . | . | -2.2 | . | . | . | .
CCCC#Cc1cnc2c(c1)C(=O)N([C@@H](C)CO)C[C@H](C)[C@@H](CN(C)C(=O)c1ccc(F)cc1)O2 | . | . | -0.5 | . | . | . | .
CC(C)c1cn(CC[C@@H]2CC[C@H](NC(=O)C3CCCC3)[C@H](CO)O2)nn1 | . | . | 1.5 | . | . | . | .
COc1ccc(S(=O)(=O)N[C@H]2CC[C@H](CCNC(=O)Cc3ccccn3)O[C@@H]2CO)cc1 | . | . | -2.8 | . | . | . | .
COc1ccc(NC(=O)NC[C@@H]2CC[C@@H](Cc3ccc(-c4ccccc4)cc3)O2)cc1 | ? | 0.9 | 20.7 | -1.7 | 0.1 | -10.2 | .
O=C(COC(=O)c1cc(NS(=O)(=O)c2cccs2)ccc1O)Nc1ccc(F)c(F)c1F | 22.0* | 0.4 | -6.8 | 8.9 | -4.0 | 1.2 | -19.5
COC(=O)c1cc(OC)c(OC)cc1NC(=O)c1cc(OC)cc(OC)c1 | 23.2* | -0.2 | -2.4 | 0.3 | 0.9 | -12.2 | -4.2
CCCCN(C)CCNC(=S)Nc1ccc2nc(N3CCN(CC)CC3)cc(C)c2c1 | ? | 1.9 | -4.9 | 17.2 | 1.8 | 4.8 | .
NC(=O)C1CCN(C(=O)c2ccc3c(=O)n(Cc4ccco4)c(SCC(=O)c4ccccc4)nc3c2)CC1 | 36.2* | 2.2 | -5.3 | -4.5 | -0.2 | -0.3 | 1.8
O=C1COc2ccc(C(=O)COC(=O)/C=C/c3cccc(F)c3)cc2N1 | 80.1* | 0.4 | . | -1.6 | -4.5 | 4.6 | 4.2
CO[C@@H]1CN(C)C(=O)c2cc(NS(=O)(=O)c3cn(C)cn3)ccc2OC[C@H](C)N(Cc2cccc(F)c2)C[C@@H]1C | . | . | -2.6 | . | . | . | .
CCCC#Cc1ccc2c(c1)O[C@H](CN(C)C(=O)C1CCCCC1)[C@@H](C)CN([C@@H](C)CO)S2(=O)=O | . | . | 2.7 | . | . | . | .
SMILES | dFosB act-1 | CDK5 inh | esBAF inh | Dyrk1A ADPGlo | SMARCA2 activ | Rtt109 Vps75 | dFosB act-2
Cc1cc(C)c(NS(=O)(=O)c2ccc(NC(=O)c3cccs3)cc2)c(C)c1 | 26.4* | 0.8 | . | -10.2 | -2.2 | 3.3 | -6.7
COc1ccc(CN(C)C[C@H]2Oc3c(NC(=O)c4nc5ccccc5s4)cccc3C(=O)N([C@H](C)CO)C[C@@H]2C)cc1 | . | . | -6.8 | . | . | . | .
N#Cc1c(N)nc(SCC(=O)NCCc2ccccc2)c(C#N)c1-c1cccs1 | 35.9* | -0.6 | -3.2 | 1.3 | -0.9 | 4.9 | -0.2
CCN1CCc2nc(NC(=O)Cc3ccc4c(c3)OCCO4)sc2C1 | 5.3 | 1.6 | -9.4 | -4.9 | 0.3 | 3.2 | .
C[C@H](CO)N1C[C@H](C)[C@H](CN(C)S(=O)(=O)c2ccccc2)Oc2ccc(NC(=O)C3CC3)cc2CC1=O | . | . | -2.9 | . | . | . | .
Cc1cccc(OCC(=O)N/N=C\C=C\c2ccc3c(c2)OCO3)c1C | 38.1* | -3.8 | -4.8 | 12.5 | 2.5 | -5.1 | 1.0
NS(=O)(=O)c1ccc(CNC(=O)c2cc(-c3ccccn3)nc3ccc(Cl)cc23)cc1 | 21.2* | 3.0 | . | 1.5 | -0.8 | . | -2.2
Cc1ccc(NC(=O)c2sc3ncn(CC(=O)N4CCN(c5ccccn5)CC4)c(=O)c3c2C)cc1F | 10.0 | 1.5 | 6.2 | 1.5 | 0.8 | -19.4 | .
C=CCNC(=O)C1CCN(c2cc(C)nc(-c3ccccc3)n2)CC1 | -15.0 | -0.5 | -3.0 | -4.2 | 0.7 | -2.3 | .
COc1ccc(S(=O)(=O)Nc2ccc3c(c2)C(=O)N([C@H](C)CO)C[C@@H](C)[C@@H](CN(C)CC2CC2)O3)cc1 | . | . | -0.8 | . | . | . | .
O=C(NCC(F)(F)F)[C@@H]1[C@@H](CO)[C@@H]2Cn3c(cccc3=O)[C@H]1N2CC1CC1 | . | . | -1.6 | . | . | . | .
COc1cccc(N/C=C/C(=O)c2ccc(OC)c(OC)c2)c1 | -7.3 | -2.2 | ? | 1.1 | 2.0 | 6.3 | .
O=C(Nc1ccc2c(c1)CCC2)c1cc(S(=O)(=O)N2CCN(c3ccccc3)CC2)ccc1Cl | 24.2* | -0.2 | . | -3.6 | -0.9 | 0.8 | 2.7
CCOC(=O)c1ccc2ncc(C(=O)OCC)c(NCCN3CCOCC3)c2c1 | -22.1 | -2.0 | 1.6 | 19.0 | -0.4 | -5.5 | .
Cc1c(Cc2ccc3c(c2)OCO3)sc(NC(=O)c2ccccc2)c1C(N)=O | 38.5* | 0.1 | -0.3 | -6.8 | 0.3 | -7.8 | 1.5
O=C(C[C@H]1CC[C@@H](NC(=O)C2CCC2)[C@H](CO)O1)Nc1nccs1 | . | . | -1.2 | . | . | . | .
Cc1ccc(NC(=O)CSc2nnnn2-c2ccc3c(c2)OCO3)cc1C | 40.4* | 0.0 | -8.9 | -0.3 | -3.9 | 31.3 | 0.1
